Measured values reported in PubChem BioAssay (NCATS).
Inconclusive results are not listed. Calls of active or inactive are those of the source. Unless noted, the call rests on the fitted dose curve; in most records, active means well fitted curve in the direction sought with a large enough effect; inconclusive means small, poorly fitted or top-dose-only effect, or another doubt; inactive means no such curve, though single readings can be large; an effect the other way counts as inactive or inconclusive.

What was measured:
[1] = High Content Imaging Cell-Based qHTS for Inhibitors of the mTORC1 Signaling Pathway in MEF Cells (AID 2667); further: potency means the concentration at half of the fitted maximal effect
Summary of the method: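 MEF (Tsc2-/-, p53-/-, WT Tsc2 re-expressed); cpd 24 h, 37 °C; PFA fix; Alexa-488 anti-p-rpS6 Ser235/236, PI, Hoechst; IN Cell imaging; Hoechst/Alexa-488 intensity ratio; % active cells, thresholds set from rapamycin and DMSO wells.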

[2] = Validation screen for small molecules that induce DNA re-replication in MCF 10A normal breast cells (AID 463097); further: nearly all actives have a fitted effect of over 60% in size; further: potency means the concentration at half of the fitted maximal effect
Summary of the method: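 MCF 10A cells exposed to compound 48 hr at 37 C, 5% CO2, then Hoechst-stained 40 min. Laser-scanning imaging of nuclear DNA content (405 nm ex, 500-530 nm em); re-replication scored as rise in nuclei with elevated fluorescence intensity.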

[3] = target: Ubiquitin carboxyl-terminal hydrolase 2 (Homo sapiens) (UniProt O75604); assay: qHTS Validation Assay for Inhibitors of Ubiquitin-specific Protease USP2a Using CHOP2 as the Reporter (AID 463106)
Summary of the method: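 USP2 core (10nM final) was preincubated with compound for 30min at RT in 20mM Tris-HCl pH 8.0, 2mM CaCl2, 2mM beta-mercaptoethanol, 0.05% CHAPS. Ub-CHOP2 and reporter substrate (25nM each) were added, and fluorescence (Ex 485/Em 531nm) was read after 60min.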

[4] = target: Tumor susceptibility gene 101 protein (Homo sapiens) (UniProt Q99816); assay: qHTS Validation Assay for Iinhibitors of HIV-1 Budding by Blocking the Interaction of PTAP/TSG101 (AID 485342; calls by dose curve)
Summary of the method: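 Tsg101 binding domain (10 uM) with FITC-labeled PTAP peptide (50 nM) in HEPES pH 7.5 buffer, 20 min at r.t. with compounds. Binding measured by fluorescence polarization.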

[5] = target: Beta-2 adrenergic receptor (Homo sapiens) (UniProt P07550); assay: qHTS validation assay of beta-arrestin-biased ligands of beta2-adrenergic receptor (AID 485366)
Summary of the method: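 Tango cells expressing recombinant beta2-AR and beta-arrestin with tTA-driven luciferase, in DMEM with 1% FBS. Compounds were titrated up to 46 microM for 18 hr at 37 degrees C. Luminescence was read 15 min after substrate; curves were fitted and class-assigned.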

[6] = Quantitative high throughput screen for delayed death inhibitors of the malarial parasite plastid, 96 hour incubation (AID 488745); further: nearly all actives have a fitted effect of over 70% in size; further: potency means the concentration at half of the fitted maximal effect
Summary of the method: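 P. falciparum carrying an integrated firefly luciferase reporter, grown in erythrocytes (2% hematocrit, 0.1% parasitemia final) in RPMI 1640/0.5% Albumax, was exposed to compound for 96 h (two generations) at 37 C, 5% CO2. Luminescence decrease indicated growth inhibition.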

[7] = target: Thioredoxin reductase 1, cytoplasmic (Rattus norvegicus) (UniProt O89049); assay: qHTS Assay for Substrates of Mammalian Selenoprotein Thioredoxin Reductase 1 (TrxR1) (AID 488772);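 further: NADPH fluorescence in the first read after selenite addition and not the 8 min delta; series mostly up to about 57 µM; a drop in NADPH fluorescence below the no-compound background marks a TrxR1 substrate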
Summary of the method: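 Quantitative HTS in Tris-HCl buffer at pH 7.5 with EDTA and Tween-20, using rat TrxR1, 400 uM NADPH and 400 uM selenite (final). A fall in initial NADPH fluorescence relative to background marked substrate behaviour.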

[8] = target: Flap endonuclease 1 (Homo sapiens) (UniProt P39748); assay: qHTS Validation Assay for the Inhibitors of Human Flap endonuclease 1 (FEN1) (AID 488816); further: potency means the concentration at half of the fitted maximal effect
Summary of the method: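 FEN1, dispensed as a 10 nM reagent, was preincubated with pin-transferred compounds for 15 min at room temperature before substrate was added (50 nM final). Plates were read at 0 and 15 min, and a four-parameter Hill equation was fitted to the concentration-response data.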

[9] = target: M-phase phosphoprotein 8 (Homo sapiens) (UniProt Q99549); assay: qHTS Validation Assay for Inhibitors for MPP8 Chromodomain Interactions with Methylated Histone Tails (AID 488949); further: nearly all actives have a fitted effect of over 55% in size; further: potency means the concentration at half of the fitted maximal effect
Summary of the method: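 MPP8 (50 nM) was pre-bound to 50 nM biotinylated H3(1-18)K9me3 peptide in PBS pH 7.4 with 0.01% Tween-20. Compounds were then added for 30 min at room temperature, and complex disruption was read by AlphaScreen with streptavidin donor and nickel-chelate acceptor beads.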

[10] = target: Chromobox protein homolog 1 (Homo sapiens) (UniProt P83916); assay: qHTS Validation Assay for Inhibitors of HP1-beta Chromodomain Interactions with Methylated Histone Tails (AID 488953); further: nearly all actives have a fitted effect of over 50% in size; further: potency means the concentration at half of the fitted maximal effect
Summary of the method: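 HP1-beta (50 nM) was preincubated 30 min at room temperature with biotinylated H3(1-18)K9me3 peptide (50 nM) in PBS pH 7.4, 0.01% Tween-20, then with compounds 30 min. AlphaScreen signal was read after streptavidin donor/nickel chelate acceptor beads (10 ug/mL final).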

[11] = Cytometric Cell-Based qHTS for Inhibitors of the mTORC1 Signaling Pathway in MEF (Tsc2-/-, p53-/-) Cells (AID 2660); further: potency means the concentration at half of the fitted maximal effect
Summary of the method: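 Tsc2-/-, p53-/- MEFs (empty vector) exposed to compound 24 h at 37 C, fixed, stained with Alexa-488 anti-phospho-rpS6 Ser235/236 and propidium iodide. Acumen laser scanning; phospho-S6/PI ratio thresholded against 7.5 nM rapamycin, reported as % positive cells.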

[12] = High Content Imaging Cell-Based qHTS for Inhibitors of the mTORC1 Signaling Pathway in MEF (Tsc2-/-, p53-/-) Cells (AID 2666);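 further: percent of cells scored positive for phospho-rpS6 Ser235/236 immunostaining by imaging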; further: potency means the concentration at half of the fitted maximal effect
Summary of the method: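 Read-out: % positive cells per well, with thresholds from highest- and lowest-signal wells, based on phospho-rpS6 (Ser235/236) intensity normalized to Hoechst nuclear stain. Cells: Tsc2-/-, p53-/- MEFs carrying empty vector; compound 24 hrs, 37 degree Celsius.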

[13] = Validation screen for inhibitors of Lassa infection (AID 463096; calls by dose curve; further: potency means the concentration at half of the fitted maximal effect)
[14] = Quantitative high throughput screen for delayed death inhibitors of the malarial parasite plastid, 48 hour incubation (AID 488752); further: nearly all actives have a fitted effect of over 65% in size; further: potency means the concentration at half of the fitted maximal effect
Summary of the method: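 Erythrocytes infected with P. falciparum carrying an integrated firefly luciferase reporter (2% hematocrit, 0.1% parasitemia final) were exposed to compounds in RPMI 1640/0.5% Albumax for 48 h at 37 C, 5% CO2. Growth inhibition was scored as reduced luminescence.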

[15] = target: DNA polymerase III PolC-type (Bacillus subtilis (strain 168)) (UniProt P13267); assay: qHTS Validation Assay for the Inhibitors of DNA Replication in Gram-Positive Bacteria (AID 485295);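 further: PicoGreen fluorescence of double-stranded DNA made on primed circular M13 template; series mostly up to about 57 µM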
Summary of the method: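 Reconstituted B. subtilis Pol III holoenzyme (PolC, beta clamp, SSB, primase) preincubated with compound, then M13Gori single-stranded circular template with dNTPs/NTPs added; room temperature reaction. Stopped with EDTA/PicoGreen; dsDNA fluorescence read, EDTA as full-inhibition control.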

[16] = qHTS Validation Assay to Find Inhibitors of Chronic Active B-Cell Receptor Signaling (AID 485345; active means well fitted curve in the direction sought with a large enough effect in the main read-out, with a control signal flat, not every such curve was filed as active)
Summary of the method: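 TMD8 ABC-DLBCL cells with dox-inducible green luciferase–IκBα fusion and red native luciferase; compounds 46 uM–3 nM, 4 h at 37C with doxycycline in 0.5% FBS IMDM. Green/red ratio normalized to basal and 10 uM MG-132.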

[17] = target: ATP-dependent 6-phosphofructokinase (Trypanosoma brucei brucei) (UniProt O15648); assay: qHTS Validation Assay to Find Inhibitors of T. brucei phosphofructokinase (AID 485368); further: potency means the concentration at half of the fitted maximal effect
Summary of the method: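 Activity was read as ADP production by luminescence (ADP-Glo) after 45 min at room temperature. The enzyme was 1.25nM PFK in 0.1M TEA pH 8.0 with 0.5 mM F6P, 0.1mM ATP and 5 mM MgCl2. Compounds were titrated up to 57 uM and % activity normalized to no-enzyme and full-enzyme controls.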

[18] = target: Thioredoxin reductase 1, cytoplasmic (Rattus norvegicus) (UniProt O89049); assay: qHTS Assay for Inhibitors of Mammalian Selenoprotein Thioredoxin Reductase 1 (TrxR1) (AID 488773); conditions: Potency: inhibition; further: nearly all actives have a fitted effect of over 40% in size; further: potency means the concentration at half of the fitted maximal effect
Summary of the method: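 Steps: enzyme (90 nM) plus NADPH (400 uM final), 5 min at ~22 deg C; compound added, 15 min; selenite (400 uM final) added; fluorescence followed for 8 min. Concentration-response curves derived from the normalized delta values.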

[19] = Cytometry Cell-Based qHTS for Inhibitors of the mTORC1 Signaling Pathway in MEF cells (AID 2668);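 further: Tsc2-/- p53-/- mouse embryonic fibroblasts stably re-expressing wild-type Tsc2; percent cells positive for phospho-rpS6 Ser235/236 relative to propidium iodide stain; series mostly up to about 38 µM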
Summary of the method: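 MEFs (Tsc2-/-, p53-/- stably expressing WT Tsc2) treated 24 h at 37 degree Celsius, fixed, stained with Alexa-488 anti-phospho-rpS6 Ser235/236 and propidium iodide; Acumen laser scanning. Reported as % positive cells, phospho-S6 normalized to PI.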

Measured: Potency

Chain of Ubiquitin carboxyl-terminal hydrolase 2 (Homo sapiens) (O75604 whole entry, looked up): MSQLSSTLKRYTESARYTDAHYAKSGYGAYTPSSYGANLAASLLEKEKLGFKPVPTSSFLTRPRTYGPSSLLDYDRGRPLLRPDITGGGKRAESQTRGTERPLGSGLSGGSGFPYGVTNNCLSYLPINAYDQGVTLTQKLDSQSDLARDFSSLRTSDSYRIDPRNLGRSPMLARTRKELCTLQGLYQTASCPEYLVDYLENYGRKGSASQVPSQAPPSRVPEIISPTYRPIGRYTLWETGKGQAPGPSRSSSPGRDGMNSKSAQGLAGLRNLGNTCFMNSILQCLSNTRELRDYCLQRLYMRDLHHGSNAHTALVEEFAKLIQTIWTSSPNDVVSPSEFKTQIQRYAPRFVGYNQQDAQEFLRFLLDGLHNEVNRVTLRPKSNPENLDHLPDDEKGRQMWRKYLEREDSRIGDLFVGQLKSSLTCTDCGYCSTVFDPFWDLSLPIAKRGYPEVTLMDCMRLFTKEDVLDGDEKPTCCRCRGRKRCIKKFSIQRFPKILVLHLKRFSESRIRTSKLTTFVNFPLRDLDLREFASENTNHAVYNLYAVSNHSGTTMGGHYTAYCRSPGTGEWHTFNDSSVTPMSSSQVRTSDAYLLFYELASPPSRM
Chain of Tumor susceptibility gene 101 protein (Homo sapiens) (Q99816 whole entry, looked up, the tested form may be a part): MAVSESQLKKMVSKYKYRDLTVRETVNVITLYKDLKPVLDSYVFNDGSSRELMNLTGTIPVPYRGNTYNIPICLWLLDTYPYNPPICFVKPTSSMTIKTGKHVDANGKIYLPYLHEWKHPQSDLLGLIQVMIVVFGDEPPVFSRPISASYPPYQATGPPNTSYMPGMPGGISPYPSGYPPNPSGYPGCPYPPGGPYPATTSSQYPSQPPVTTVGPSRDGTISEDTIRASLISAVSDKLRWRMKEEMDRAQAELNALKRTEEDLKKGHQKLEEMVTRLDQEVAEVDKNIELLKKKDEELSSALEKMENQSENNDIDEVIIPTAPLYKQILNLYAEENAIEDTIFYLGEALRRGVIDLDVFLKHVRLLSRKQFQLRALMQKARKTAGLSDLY
Chain of Thioredoxin reductase 1, cytoplasmic (Rattus norvegicus) (O89049 whole entry, looked up): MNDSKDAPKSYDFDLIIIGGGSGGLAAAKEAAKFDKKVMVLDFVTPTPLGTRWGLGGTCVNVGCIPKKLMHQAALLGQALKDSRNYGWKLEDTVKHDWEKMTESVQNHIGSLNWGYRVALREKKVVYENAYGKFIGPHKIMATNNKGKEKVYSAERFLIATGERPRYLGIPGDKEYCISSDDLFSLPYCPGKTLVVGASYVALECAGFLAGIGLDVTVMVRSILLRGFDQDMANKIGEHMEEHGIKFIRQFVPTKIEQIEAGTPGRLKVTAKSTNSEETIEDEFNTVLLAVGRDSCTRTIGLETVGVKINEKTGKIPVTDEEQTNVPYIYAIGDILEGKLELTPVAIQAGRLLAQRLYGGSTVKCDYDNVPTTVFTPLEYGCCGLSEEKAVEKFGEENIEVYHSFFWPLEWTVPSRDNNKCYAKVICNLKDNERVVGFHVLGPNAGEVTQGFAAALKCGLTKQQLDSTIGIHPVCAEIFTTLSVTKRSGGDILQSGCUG
Chain of Beta-2 adrenergic receptor (Homo sapiens) (P07550 whole entry, looked up): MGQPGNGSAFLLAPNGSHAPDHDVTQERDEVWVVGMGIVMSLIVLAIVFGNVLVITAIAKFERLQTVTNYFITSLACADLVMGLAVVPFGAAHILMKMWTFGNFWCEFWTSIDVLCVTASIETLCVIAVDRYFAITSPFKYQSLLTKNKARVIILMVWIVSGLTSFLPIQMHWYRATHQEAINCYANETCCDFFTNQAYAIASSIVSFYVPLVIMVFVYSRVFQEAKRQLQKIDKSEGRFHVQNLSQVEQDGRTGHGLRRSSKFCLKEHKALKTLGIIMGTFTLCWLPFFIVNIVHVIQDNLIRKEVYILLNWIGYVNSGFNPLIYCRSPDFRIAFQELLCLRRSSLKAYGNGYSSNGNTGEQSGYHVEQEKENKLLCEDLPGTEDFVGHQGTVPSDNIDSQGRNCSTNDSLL
Chain of DNA polymerase III PolC-type (Bacillus subtilis (strain 168)) (P13267 whole entry, looked up): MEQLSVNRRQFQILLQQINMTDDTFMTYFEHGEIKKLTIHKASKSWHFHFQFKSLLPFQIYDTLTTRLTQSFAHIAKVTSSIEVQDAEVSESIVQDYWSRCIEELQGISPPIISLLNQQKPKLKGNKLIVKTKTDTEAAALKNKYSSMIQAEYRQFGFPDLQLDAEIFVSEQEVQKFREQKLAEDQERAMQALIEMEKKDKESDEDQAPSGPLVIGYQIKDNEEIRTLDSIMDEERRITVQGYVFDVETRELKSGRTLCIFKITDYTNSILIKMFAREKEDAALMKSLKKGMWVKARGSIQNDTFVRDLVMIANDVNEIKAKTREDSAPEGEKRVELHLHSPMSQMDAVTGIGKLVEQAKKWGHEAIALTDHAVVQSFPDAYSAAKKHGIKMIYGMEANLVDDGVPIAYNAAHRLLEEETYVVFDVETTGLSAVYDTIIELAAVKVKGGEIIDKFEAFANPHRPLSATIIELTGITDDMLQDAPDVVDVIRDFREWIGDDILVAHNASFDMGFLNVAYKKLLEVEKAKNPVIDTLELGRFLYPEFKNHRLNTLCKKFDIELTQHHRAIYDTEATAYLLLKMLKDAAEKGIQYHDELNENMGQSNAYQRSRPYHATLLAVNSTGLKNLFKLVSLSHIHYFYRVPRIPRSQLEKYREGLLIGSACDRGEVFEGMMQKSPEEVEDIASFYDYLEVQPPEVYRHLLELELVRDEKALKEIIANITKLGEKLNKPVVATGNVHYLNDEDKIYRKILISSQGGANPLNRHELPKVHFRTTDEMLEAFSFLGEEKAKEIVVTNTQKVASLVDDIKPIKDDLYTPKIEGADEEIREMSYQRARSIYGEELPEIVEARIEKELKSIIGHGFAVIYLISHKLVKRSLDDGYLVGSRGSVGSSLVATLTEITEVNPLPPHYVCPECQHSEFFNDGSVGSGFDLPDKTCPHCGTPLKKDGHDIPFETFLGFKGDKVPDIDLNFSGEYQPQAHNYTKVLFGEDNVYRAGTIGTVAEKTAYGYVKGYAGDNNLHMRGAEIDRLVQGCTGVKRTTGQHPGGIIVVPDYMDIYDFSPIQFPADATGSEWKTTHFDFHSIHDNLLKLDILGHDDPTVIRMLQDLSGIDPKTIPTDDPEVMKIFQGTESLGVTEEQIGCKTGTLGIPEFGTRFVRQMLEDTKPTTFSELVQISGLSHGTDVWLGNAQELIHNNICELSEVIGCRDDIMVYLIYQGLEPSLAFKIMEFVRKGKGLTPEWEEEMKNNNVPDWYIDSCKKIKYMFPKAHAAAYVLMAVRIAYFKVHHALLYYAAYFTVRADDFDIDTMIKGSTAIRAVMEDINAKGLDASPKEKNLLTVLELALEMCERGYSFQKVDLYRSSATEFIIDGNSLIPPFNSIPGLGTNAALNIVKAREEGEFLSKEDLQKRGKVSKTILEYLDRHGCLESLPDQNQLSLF
Chain of Chromobox protein homolog 1 (Homo sapiens) (P83916 whole entry, looked up): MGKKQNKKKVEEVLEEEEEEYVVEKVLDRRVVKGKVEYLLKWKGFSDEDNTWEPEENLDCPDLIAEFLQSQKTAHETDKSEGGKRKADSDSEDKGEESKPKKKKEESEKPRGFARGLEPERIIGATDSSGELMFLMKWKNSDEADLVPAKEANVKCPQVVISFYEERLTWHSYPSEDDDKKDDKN
Chain of ATP-dependent 6-phosphofructokinase (Trypanosoma brucei brucei) (O15648 whole entry, looked up): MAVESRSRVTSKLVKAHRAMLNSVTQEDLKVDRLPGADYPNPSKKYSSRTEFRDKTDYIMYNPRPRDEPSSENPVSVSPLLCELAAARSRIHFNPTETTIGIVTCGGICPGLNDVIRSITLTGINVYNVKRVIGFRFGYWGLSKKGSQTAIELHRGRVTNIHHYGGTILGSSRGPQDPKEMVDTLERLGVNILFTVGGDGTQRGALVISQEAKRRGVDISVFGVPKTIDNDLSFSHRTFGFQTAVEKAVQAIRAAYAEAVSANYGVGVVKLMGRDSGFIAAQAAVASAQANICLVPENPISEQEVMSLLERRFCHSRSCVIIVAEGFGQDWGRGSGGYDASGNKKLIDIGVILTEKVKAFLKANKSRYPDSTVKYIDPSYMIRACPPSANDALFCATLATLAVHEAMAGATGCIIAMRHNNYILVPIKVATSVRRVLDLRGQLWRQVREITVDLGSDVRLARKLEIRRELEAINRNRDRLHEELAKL
Chain of M-phase phosphoprotein 8 (Homo sapiens) (Q99549 whole entry, looked up): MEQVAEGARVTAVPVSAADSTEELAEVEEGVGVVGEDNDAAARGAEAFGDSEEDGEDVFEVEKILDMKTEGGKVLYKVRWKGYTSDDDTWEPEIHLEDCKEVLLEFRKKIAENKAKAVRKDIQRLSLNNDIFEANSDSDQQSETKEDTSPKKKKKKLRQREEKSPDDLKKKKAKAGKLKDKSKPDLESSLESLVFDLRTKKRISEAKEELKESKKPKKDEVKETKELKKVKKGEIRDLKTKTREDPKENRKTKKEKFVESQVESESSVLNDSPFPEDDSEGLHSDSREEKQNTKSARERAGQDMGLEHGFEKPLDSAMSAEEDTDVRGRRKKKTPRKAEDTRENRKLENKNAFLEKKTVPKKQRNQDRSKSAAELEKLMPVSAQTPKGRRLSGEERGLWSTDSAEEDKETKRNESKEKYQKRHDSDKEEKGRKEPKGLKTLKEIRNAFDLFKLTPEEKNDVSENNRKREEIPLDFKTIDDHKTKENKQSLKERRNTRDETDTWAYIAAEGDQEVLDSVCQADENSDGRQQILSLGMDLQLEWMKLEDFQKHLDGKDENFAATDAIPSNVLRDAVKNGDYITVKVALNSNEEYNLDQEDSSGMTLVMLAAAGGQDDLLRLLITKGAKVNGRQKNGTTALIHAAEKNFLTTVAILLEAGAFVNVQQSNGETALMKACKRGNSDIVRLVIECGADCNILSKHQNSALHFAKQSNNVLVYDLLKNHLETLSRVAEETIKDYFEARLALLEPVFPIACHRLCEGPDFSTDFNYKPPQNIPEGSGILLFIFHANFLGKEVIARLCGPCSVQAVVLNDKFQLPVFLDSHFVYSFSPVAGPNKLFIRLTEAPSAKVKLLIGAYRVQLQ

Cc1c2ccncc2c(C)c2c1[nH]c1ccccc12
inactive: [1] | [3] | [4] | [5] | [7] | [9]
active: [2] 7.08 µM | [6] 1.17 µM | [8] 10.6 µM | [10] 50.1 µM

CNc1ccc2oc(C[C@H]3O[C@@]4(CC[C@H]3C)O[C@H]([C@H](C)C(=O)c3ccc[nH]3)[C@H](C)C[C@H]4C)nc2c1C(=O)O
active: [11] 14.7 µM | [12] 2.61 µM | [13] 7.08 µM | [2] 1.58 µM | [6] 0.104 µM | [14] 2.33 µM | [10] 0.006 µM
inactive: [4] | [5] | [7] | [8] | [9]

Oc1ccc2c3c1O[C@H]1c4oc5ccccc5c4C[C@@]4(O)C(C2)N(CC2CC2)CCC314 (stereo partly drawn)
active: [13] 7.94 µM | [6] 7.38 µM
not listed: [1] | [14] | [18] | [19]
inactive: all other assays above

N#CC(C#N)=Cc1cc(O)c(O)c(O)c1
inactive: [13] | [2] | [14]
active: [9] 39.8 µM

O=[N+]([O-])/C=C/c1ccc2c(c1)OCO2
active: [1] 2.07 µM | [10] 14.1 µM
inactive: [12] | [15] | [4] | [5] | [9]

CN(N=O)c1cc(O)ccc1O
inactive: [1] | [13] | [2] | [4] | [16] | [5] | [14] | [7]
active: [17] 7.57 µM | [18] 0.752 µM | [9] 8.91 µM | [10] 50.1 µM

COc1ccc2c(c1OC)C(=O)OC2C1c2cc3c(cc2CCN1C)OCO3 (stereo not drawn)
inactive: [13] | [2]

CC1OC1P(=O)(O)O (stereo not drawn)
inactive: [2] | [6] | [9]

N[C@@]1(C(=O)O)CC[C@@H](C(=O)O)C1
not listed: [8] | [11] | [17]
inactive: all other assays above

CCCCCCCCCCCCCC(=O)O[C@@H]1[C@@H](C)[C@@]2(O)[C@@H](C=C(CO)C[C@@]3(O)C(=O)C(C)=C[C@@H]23)C2C(C)(C)[C@@]21OC(C)=O (stereo partly drawn)
inactive: [15] | [4] | [5] | [7] | [8] | [9] | [10]
active: [6] 11.7 µM

CCCN1CCc2cc(O)cc3c2[C@H]1Cc1ccc(O)c(O)c1-3
inactive: [4] | [5] | [7]
active: [17] 3.01 µM | [9] 11.9 µM | [10] 1.34 µM

CCCN1CCCC2Cc3[nH]ncc3CC21 (stereo not drawn)
inactive: [13] | [2] | [6] | [9]

C=CCN1CCc2cccc3c2[C@H]1Cc1ccc(O)c(O)c1-3
active: [1] 7.36 µM | [18] 5.97 µM | [10] 44.7 µM
inactive: [11] | [12] | [4] | [5] | [7] | [8]
